Records with an inconclusive call do not appear. Activity calls are given as the source filed them. How the source made its calls: active means hit-call score of the fitted dose curve at least 0.9, where 1 is the maximum; inconclusive means response in the unintended direction; inactive means score below 0.9.
Assay: CCTE_Simmons_CellTiterGLO_HEK293T: Viability Assessment in CCTE's Assays for Thyroperoxidase (TPO) Inhibition, Simmons Lab (AID 2283665);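 on AC50: cells exposed to compound for 24 h before readout; actives reduce ATP signal below DMSO vehicle meaning cytotoxicity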
Protocol: CCTE_Simmons_CellTiterGLO_HEK293T is a cell-based, single-readout assay that uses HEK293T, a human kidney cell line, with measurements taken at 24 hours after chemical dosing in a 384-well plate.CCTE_Simmons_CellTiterGLO_HEK293T is the assay component measured from the CCTE_Simmons_CellTiterGLO_HEK293T assay. It is designed to make measurements of ATP content, a form of viability reporter, as detected with bioluminescence signals by Luciferase-coupled ATP quantitation technology. This is a secondary cytotoxicity assay to CCTE_Simmons_AUR_TPO to estimate a cellular tolerance limit.Data from the assay component CCTE_Simmons_CellTiterGLO_HEK293T was analyzed at the endpoint, CCTE_Simmons_CellTiterGLO_HEK293T, in the positive analysis fitting direction relative to DMSO as the negative control and baseline of activity. Using a type of viability reporter, measures of ATP content for loss-of-signal activity can be used to understand the viability. This assay was run in parallel with aeid 1508 as a means of indicating the range of chemical cytotoxicity or reactivity. To generalize the intended target to other relatable targets, this assay endpoint is annotated to the cell cycle intended target family, where the subfamily is cytotoxicity.
Human HEK293T cells (GenHunter; Nashville, Tennessee) were seeded overnight in 384-well, solid white assay plates (Greiner, BioExpress) at a density of 10 000 cells per well in 65 ul Dulbecco's Modified Eagle Medium (Life Technologies; Carlsbad, California) supplemented with 1% fetal bovine serum (HyClone; Logan, Utah). Test compounds were administered using the HDRT as described earlier to achieve a 0.5% final DMSO concentration. Cells were then incubated at 37C for 24 hr in a humidified 5% CO2 incubator. Cell Titer Glo (Promega; Madison, WI) reagent (25 ul) was then added by the BioTek MicroFlo and microplates were incubated at room temperature in the dark for 20min. Plates were read on a plate reader (FLUOStar Optima) using an endpoint luminescence protocol (top read). Three biological replicates of technical singles were run for every chemical concentration tested. A titrated range of DCNQ served as a positive control on each plate of the cytotoxicity screening assay.Test chemicals were administered as a titrated series of 8 concentrations from 5 nM up to 87.5 uM [final] for 24 hours prior to single endpoint detection. Three biological replicates of technical singles were run for every chemical concentration tested. Dimethylsulfoxide [DMSO] was used as the vehicle control. Dichlone [DCNQ] was used as the positive control and was administered as a titrated series of 8 concentrations from 1 nM up to 100 uM [final].

Row | SMILES | outcome | AC50
1 | Cc1ccc(O)c(C)c1 | inactive | 
2 | Sc1ccccc1 | inactive | 
3 | c1ccc(-c2ccccc2)cc1 |  | 34.5 µM (active)
4 | O=C(NC(=O)c1c(F)cccc1F)Nc1cc(Cl)c(OC(F)(F)C(F)F)c(Cl)c1 | inactive | 
5 | CCCCCCCCCc1ccc(O)cc1 |  | 15.7 µM (active)
6 | Cc1ccccc1CO[C@@H]1C[C@@]2(C(C)C)CC[C@]1(C)O2 |  | 21.6 µM (active)
7 | C[C@]12CCC(=O)C=C1CC[C@@H]1[C@@H]2CC[C@]2(C)C(=O)CC[C@@H]12 | inactive | 
8 | CC(c1ccc(O)cc1)(c1ccc(O)cc1)c1ccc(O)cc1 |  | 36.9 µM (active)
9 | O=C(O)C(F)(F)C(F)(F)C(F)(F)C(F)(F)C(F)(F)C(F)(F)C(F)(F)C(F)(F)F |  | 21.8 µM (active)
10 | Oc1ccc(C(c2ccc(O)cc2)(C(F)(F)F)C(F)(F)F)cc1 |  | 11 µM (active)
11 | CCOP(=S)(OCC)SCSC(C)(C)C |  | 20.9 µM (active)
12 | COc1ccc(O)c(C(C)(C)C)c1 |  | 60.5 µM (active)
13 | CCC(=O)O[C@H]1CC[C@H]2[C@@H]3CCC4=CC(=O)CC[C@]4(C)[C@H]3CC[C@]12C |  | 9.47 µM (active)
14 | CCCCCCCCCC[N+](C)(C)CCCCCCCCCC |  | 3.92 µM (active)
15 | Clc1ccc(C(Cl)(Cl)Cl)cc1 | inactive | 
16 | CC(C)(c1ccccc1)c1ccc(O)cc1 |  | 12.2 µM (active)
17 | Oc1c(Cl)c(Cl)c(Cl)c(Cl)c1Cl | inactive | 
18 | CCC(C)(c1ccc(O)cc1)c1ccc(O)cc1 |  | 37.4 µM (active)
19 | CCCCCCCCOC(=O)c1ccccc1C(=O)OCCCCCCCC | inactive | 
20 | O=C(O)C(F)(F)C(F)(F)C(F)(F)C(F)(F)C(F)(F)C(F)(F)C(F)(F)C(F)(F)C(F)(F)F |  | 38.3 µM (active)
21 | COS(=O)(=O)OC | inactive | 

— PubChem BioAssay (EPA / NIEHS)
